# Assay outcomes (PubChem)
# This excerpt belongs to a sample that is enriched for hits.
# Integrin act MD – activates integrin-mediated alleviation for muscular dystrophy; alpha7betagal myoblasts, beta-gal FDG fluorescence, 48 h; Potency, µM (highest dose often 38.3 µM), inactives show top-dose activation, most hits filed as activators; 350,000 tested, 0.064% active; AID 624291;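 note: potency is the fitted concentration of half-maximal effect; 100% = response of the positive control SU9516; nearly all actives have a fitted effect of over 60% in size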
#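 Alpha7betagal+/- myoblasts (passage 13) were plated 16-24 hr, then exposed to compounds (1:260 dilution of DMSO stock) for 48 hours at 37C. After MPER lysis, β-galactosidase reporter activity was read as FDG fluorescence (ex 480/em 540) after 30 minutes.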
# ERG Ets-DNA blk – blocks human ERG Ets domain binding to DNA; P11308; fluorescence polarization, His-ERG Ets domain / labelled DNA; Potency, µM (titrated, usually from 76.9 µM), without a hit: top-dose FP activity, negative = inhibition, hits mostly inhibitors; 370,000 tested, 0.028% active; active = well fitted inhibition curve with a large enough effect in the polarisation, with a control signal flat; inconclusive = small, poorly fitted or top-dose-only effect, or effect the other way, or a change in a side signal; inactive = no such curve, though single readings can be large or run the other way; the % refers to the polarisation;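 note: polarization taken with two DNA probes labelled with fluorescein and Texas red; potency is the fitted concentration of half-maximal effect; % of control where 0% means no effect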
#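 His-tagged ERG Ets domain (1 uM in the protein solution; 300mM KCl, 50mM Tris-HCl, 1mM EDTA, 1mM DTT, pH 7.5) received compound, then a probe mix of 5 nM fluorescein-DNA and 100nM Texas-615-DNA. Fluorescence polarization was read for both dyes.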
# Giardia kill – kills Giardia lamblia | Giardia lamblia trophozoite viability | activity change, % at 7.66 µM, hits read low | 340,000 tested, 0.15% active; in the data active = activity change below about -80%; inconclusive = between about -30% and that limit;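 note: parasites exposed to compound for two days anaerobically before the ATP read; % is set by controls: 0 for no effect and ±100 for the full control effect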
#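 Anaerobic 48 hrs incubation at 37 deg C of 100 trophozoites/well with test compounds; ATPLite 1-Step luminescence, 15-30 min RT, reports cellular ATP as viability.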
# RORg inh – blocks mouse ROR gamma transcriptional activity. Drosophila S2 Gal4-RORgamma UAS-luciferase reporter, 20 h. Potency, µM (doses to about 53.6 µM), for inactives: at the top dose activity change, negative = inhibition, usual class: inhibitors. 310,000 tested, 5.4% active; note: potency is the fitted concentration of half-maximal effect; % is set by controls: 0 for no effect and ±100 for the full control effect; nearly all actives have a fitted effect of over 60% in size
# Target sequence (P51450 whole entry, looked up, the tested form may be a part): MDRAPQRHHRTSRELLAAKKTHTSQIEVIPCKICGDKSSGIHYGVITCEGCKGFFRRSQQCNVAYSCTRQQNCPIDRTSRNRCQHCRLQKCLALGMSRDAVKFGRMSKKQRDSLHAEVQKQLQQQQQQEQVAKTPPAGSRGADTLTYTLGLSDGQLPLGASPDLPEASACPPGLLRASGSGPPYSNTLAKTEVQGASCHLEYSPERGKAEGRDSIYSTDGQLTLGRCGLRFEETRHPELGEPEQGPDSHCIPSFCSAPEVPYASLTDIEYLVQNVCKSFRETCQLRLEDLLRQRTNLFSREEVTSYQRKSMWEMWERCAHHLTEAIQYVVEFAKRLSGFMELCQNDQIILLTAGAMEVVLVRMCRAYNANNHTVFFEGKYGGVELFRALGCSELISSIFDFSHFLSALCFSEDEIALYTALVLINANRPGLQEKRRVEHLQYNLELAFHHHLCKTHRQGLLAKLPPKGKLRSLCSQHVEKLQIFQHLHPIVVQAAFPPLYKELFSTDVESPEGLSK
#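 Schneider cells (Drosophila), stable Gal4 DBD–ROR gamma + UAS-luc; 1 hr cmpd preincubation; Cu2+ induction 700 uM final; 20 hr ambient; luminescence.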
# Gal4-VP16 FLuc – inhibits Gal4-VP16 luciferase reporter, ROR gamma counter-screen; Drosophila S2 Gal4-VP16 UAS-luciferase, luminescence, 20 h; Potency, µM (highest dose often 53.6 µM), for the others: top-dose activity, negative = inhibition, most hits filed as inhibitors; 310,000 tested, 3.5% active;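 note: Gal4-VP16 expression switched on by copper sulfate through the metallothionein promoter; potency is the fitted concentration of half-maximal effect; % is set by controls: 0 for no effect and ±100 for the full control effect; nearly all actives have a fitted effect of over 50% in size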
# * marks the source's active call; other numbers are inactive results; u = inconclusive; x = no result given; [ ] = another dose, or the depositor's remark. Unless noted, calls come from the whole dose curve; as a rule, active = well fitted curve in the direction sought with a large enough effect; inconclusive = small, poorly fitted or top-dose-only effect, or another doubt; inactive = no such curve, though single readings can be large; an effect the other way counts as inactive or inconclusive.
SMILES,Integrin act MD,ERG Ets-DNA blk,Giardia kill,RORg inh,Gal4-VP16 FLuc
CC(=O)n1cc(/C=N/NC(=O)c2ccc([N+](=O)[O-])cc2)c2ccccc21,2.2%,-5.3%,9.0,3.55µM*,u
O=C(O)CSc1cc(NS(=O)(=O)c2cccc([N+](=O)[O-])c2)c2ccccc2c1O,-6.0%,-0.7%,-81.0*,u,u
CCSc1nnc([C@H](Cc2ccccc2)NC(=O)OC(C)(C)C)o1,-2.5%,-7.6%,-1.4,11.8%,16.1%
CC(=O)c1ccc(S(=O)(=O)N2CCN(CC(=O)Nc3ccnn3C3CCCC3)CC2)cc1,24.4%,5.1%,-4.0,x,x
COc1ccccc1C(=O)N/C(=N/c1nc(C)cc(C)n1)Nc1ccccc1,25.7%,4.2%,15.3,10µM*,u
COCCNC(=S)N/N=C(\C)c1cc2ccccc2o1,21.9%,-2.5%,-11.5,5.01µM*,4.47µM*
Clc1ccccc1OCCCCn1ccnc1,4.0%,3.9%,-6.9,4.2%[0.365 µM],x
CCCCC(=O)NC(=S)Nc1cc([N+](=O)[O-])ccc1OC,10.4%,-5.4%,5.9,10µM*,-25.2%
O=C(OCC(=O)C12CC3CC(CC(C3)C1)C2)c1ccc(O)cc1O,-20.7%,7.9%,-7.4,x,x
Cc1ccc(NC(=O)N2C3CCCC2CC(NC(=O)C(C)(C)C)C3)cc1 (centres undefined),9.0%,7.8%,-1.2,-13.8%,-12.2%
Cc1ccc(-c2nn(-c3ccccc3)cc2C2SCC(=O)N2Cc2ccccc2)o1 (centres undefined),-1.4%,6.9%,17.5,11.2µM*,u
COc1ccc(C2=NC(c3ccccc3)CO2)cc1 (centres undefined),x,x,x,10µM*,12.6µM*
Cc1cc(NC(=O)CN2C(=O)/C(=C/c3cccc(Br)c3)SC2=S)no1,2.3%,58.5%,-0.1,-38.3%,2.5%
Cc1cc(C)c(C)c(S(=O)(=O)ON2C(=O)c3ccccc3C2=O)c1C,-23.9%,x,9.2,u,12.6µM*
COc1ccc(/C=N\NC(=O)c2ccccc2)cc1COc1ccc(F)cc1,3.0%,9.2%,6.5,17.8µM*,11.2µM*
CCOc1ccc(-c2[nH]ncc2-c2ccccc2)c(O)c1,7.9%,-11.3%,3.9,12.6µM*,u
S=C(NCc1ccccn1)Nc1ccccc1,11.3%,8.6%,14.0,14.1µM*,u
CC(=O)c1ccccc1NC(=O)CN1C(=O)NC2(CCCCCCC2)C1=O,8.2%,-18.1%,2.7,x,x
COc1ccc(CCNC(=S)Nc2cc(C)ccc2C)cc1,-10.0%,-0.2%,-2.3,20.9%,-1.7%
COc1ccc(C(=O)Nn2c(SCC(=O)c3ccc(Cl)cc3)nc3ccccc3c2=O)cc1,-7.1%,7.4%,-1.7,11.2µM*,u
Cc1cc(NC(=O)C2CCN(C(=O)c3ccco3)CC2)ccc1Br,-4.2%,0.7%,-6.8,x,x
Cc1cccc(N(C(=O)CNC(=O)c2ccco2)C(C(=O)NC2CCCCC2)c2cccnc2)c1 (centres undefined),17.6%,1.8%,-3.8,5.5%,-13.1%
O=C(Cc1cccs1)N1CCN(S(=O)(=O)c2cc(Cl)ccc2Cl)CC1,14.8%,-8.0%,-8.5,x,x
COc1ccc(/C=C/C(=O)Nc2cccc(S(=O)(=O)NC3=NCCCCC3)c2)cc1OC,2.1%,2.3%,-16.6,x,x
O=S1(=O)N(Cc2ccccc2F)CCCN1Cc1c(F)cccc1Cl,-37.3%,-0.4%,-1.8,-3.9%,-1.2%
SMILES,Integrin act MD,ERG Ets-DNA blk,Giardia kill,RORg inh,Gal4-VP16 FLuc
COCc1nc2ccccc2n1CCc1ccccc1,5.7%,-0.7%,-7.6,11.2µM*,u
COC(=O)c1c(NC(=O)C(Cl)Cl)sc2c1C(C(=O)OC)CC2 (centres undefined),13.7%,-0.3%,-9.9,3.98µM*,7.94µM*
CC1(C)Cc2c(sc3[nH]c(=S)n(Cc4ccco4)c(=O)c23)CO1,-7.2%,x,0.4,1µM*,1.41µM*
CCOC(=O)N1CCN(C(=O)c2ccc(Cn3c(=S)[nH]c4ccc(Br)cc4c3=O)cc2)CC1,-12.3%,2.7%,-26.3,u,14.1µM*
Cc1cccc(NC(=O)CNC(=O)Cn2cc(C(F)(F)F)cc(Cl)c2=O)c1C,-6.0%,2.3%,-18.0,x,x
Cc1nc(N=Nc2cc(S(=O)(=O)O)ccc2S(=O)(=O)O)c(COP(=O)(O)O)c(C=O)c1O,x,x,x,3.2%,-2.4%
N#Cc1c(N)[nH]c(=S)c(C#N)c1-c1ccccc1,-35.6%,-18.9%,-4.1,10µM*,u
CCOC(=O)N1N=C(C)CC1(O)c1ccc(Cl)cc1 (centres undefined),-22.4%,-5.0%,0.9,-15.9%,4.3%
O=C(Nc1nc2ccccc2[nH]1)c1ccc(OC(F)F)cc1,2.9%,5.8%,u,5.62µM*,u
Oc1ccc(O)c(Cc2nc3ccccc3[nH]2)c1,10.8%,2.9%,-13.2,15.8µM*,-29.4%
Cc1ccc(C(=O)CSc2nnnn2C(C)C)c(C)c1,6.8%,7.8%,-10.1,11.2µM*,12.6µM*
N#CCCn1c(=O)c(-c2cc(F)cc(F)c2)nc2cnc(N3CCOCC3)nc21,x,x,x,6.3%,-2.5%
COc1cccc(-c2cc(C(F)(F)F)n3ncc(C(=O)OC(C)C)c3n2)c1,x,3.8%,x,x,x
Oc1c(C(c2ccccc2)N2CCC(O)CC2)sc2nc(-c3ccco3)nn12 (centres undefined),x,5.1%,x,x,x
COc1ccc(NC(=O)Nc2ccc3c(c2)CCC3)cc1OC,28.5%,1.5%,-11.0,8.8%,-0.8%[10 µM]
CCOc1ccc(NC(=S)NC(C)c2cccs2)cc1 (centres undefined),15.1%,-0.6%,-2.8,3.16µM*,5.01µM*
O=c1cc(-c2ccccc2)[nH]n1-c1nc2ccccc2s1,13.3%,1.1%,2.6,8.91µM*,u
CCc1noc(C)c1C(=O)Nc1cc(S(=O)(=O)N2CCOCC2)ccc1N1CCN(CC)CC1,23.6%,4.4%,2.2,x,x
CC1CN(C(=S)Nc2ccc(Cl)cc2)CC(C)O1 (centres undefined),-10.6%,-6.6%,-14.2,-43.4%,-25.1%
COc1ccc(C2C(=O)N(C3CCCCCC3)CC(=O)N2Cc2ccccc2)cc1 (centres undefined),x,-8.1%,x,x,x
COc1ccc(-c2csc(Nc3ncccc3C)n2)cc1,18.4%,4.7%,1.4,u,6.4%
CC(C)C1=CC2=CC[C@@H]3[C@](C)(CCC[C@@]3(C)C(=O)O)[C@H]2CC1,x,x,x,-7.3%[10 µM],-5.4%
COc1cccc(N2CCN(C(=O)c3ccc4nc(N5CCC(C)CC5)sc4c3)CC2)c1,x,-0.6%,x,12.6µM*,-20.1%
Cc1ccc(S(=O)(=O)N2CCN(C(=O)c3ccc(N4CCCCC4)c([N+](=O)[O-])c3)CC2)cc1,u,-9.8%,18.5,u,-2.1%
CCOC(=O)N1CCN(c2nc(C(F)(F)F)nc3c(C)cc(C)cc23)CC1,-11.4%,-7.3%,-5.7,u,20µM*
Cc1cccc(-c2noc(CCCC(=O)Nc3ccc(C(N)=O)cc3)n2)c1,-3.6%[7.66 µM],4.0%,4.4,15.8µM*,11.2µM*
